Several values for one entry are separate records, joined by “and”; a condition that tells them apart may be missing. Identical values can stand only once. Entries after “also recorded” stand apart in the source; their conditions may differ. Results filed as inconclusive are left out. Where a call stands in place of a potency, no number is given. More than one record can exist for a structure, and the calls need not agree. Activity calls are given as the source filed them. The call rests on the fitted dose curve.
Assay: Cytotoxicity counterscreen for inhibitors of SARS-CoV-2 cell entry (AID 1645845); further: nearly all actives have a fitted effect of over 50% in size
Settings: cell viability (SARS-CoV-2 entry assay cells); series mostly up to 57.1 µM; activity change, negative = cytotoxicity: at the top concentration
Procedure, shortened: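 ATP-content luminescence (ATPLite 1step, 15 min RT) read after 48 h compound exposure of Expi293F cells stably expressing human ACE2; normalized to cells-only wells and media-only wells.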
Potency means the concentration at half of the fitted maximal effect.

| SMILES | outcome | activity change, negative = cytotoxicity | Potency |
| --- | --- | --- | --- |
| CCCCCN(C)CCC(O)(P(=O)(O)O)P(=O)(O)O | inactive [at 11.3 µM]; also recorded: inactive [at 5.25 µM] | – | – |
| C[C@]12CCC(=O)C=C1CC[C@@H]1[C@@H]2[C@@H](O)C[C@@]2(C)[C@H]1CC[C@]2(O)C(=O)COC(=O)CCC(=O)O | – | 4.12% (inactive) | – |
| C[C@]12C=CC(=O)C=C1[C@@H](F)C[C@@H]1[C@@H]2[C@@H](O)C[C@@]2(C)[C@H]1CC[C@]2(O)C(=O)CO | – | 3.35% (inactive) | – |
| COC(=O)/C=C\C(=O)OC | inactive | – | – |
| O=C(c1ccccc1)C(O)c1ccccc1 (stereo not drawn) | inactive | – | – |
| CCN(CC)C(=O)/C(C#N)=C/c1cc(O)c(O)c([N+](=O)[O-])c1 | – | -2.36% (inactive) | – |
| O=S(=O)(O)c1ccc(O)cc1 | inactive | – | – |
| O=C(O)CSCC(=O)NC1CCSC1=O (stereo not drawn) | – | – | inactive |
| CCOC(=O)C1=C[C@@H](OC(CC)CC)[C@H](NC(C)=O)[C@@H](N)C1 | – | – | inactive |
| NS(=O)(=O)c1cc(-c2nn[nH]n2)c(NCc2cccs2)cc1Cl | – | -3.95% (inactive) | – |
| CN(C)C(=O)Oc1ccc[n+](C)c1 | – | 0.717% (inactive) | – |
| CC1(C)S[C@@H]2[C@H](NC(=O)C(c3ccccc3)S(=O)(=O)O)C(=O)N2[C@H]1C(=O)O (stereo partly drawn) | – | -7.14% (inactive) | – |
| Nc1nc(=O)n([C@@H]2CS[C@H](CO)O2)cc1F | inactive | – | – |
| Cc1cc(C)nc(NS(=O)(=O)c2ccc(N)cc2)n1 | inactive | – | – |
| CCCCCCCCCCCCCCCC(=O)OCCC1CCN(CCCN2c3ccccc3Sc3ccc(S(=O)(=O)N(C)C)cc32)CC1 | inactive | – | – |
| CCCCCC=CCC=CCCCCCCCC(=O)OCC | – | 0.856% (inactive) | – |
| COc1cc2c(Nc3ccc(Br)cc3F)ncnc2cc1OCC1CCN(C)CC1 | – | – | inactive and 31.6 µM (active) |
| CCCCCCCCCCCCOCCO | inactive | – | – |
| CCCc1nc(C(C)(C)O)c(C(=O)OCc2oc(=O)oc2C)n1Cc1ccc(-c2ccccc2-c2nn[nH]n2)cc1 | – | -1.96% (inactive) | – |

| SMILES | outcome | activity change, negative = cytotoxicity | Potency |
| --- | --- | --- | --- |
| NC(=O)c1cccnc1 | – | 3.14% (inactive) | – |
| CCCCCCCCCCCCCCCCOP(=O)([O-])OCC[N+](C)(C)C | – | -1.14% (inactive) | – |
| COC(=O)C(c1ccccc1)C1CCCCN1 (stereo not drawn) | – | -20.5% (inactive) | – |
| C#CCN[C@@H]1CCc2ccccc21 | – | – | inactive |
| CCCCCC[C@@H](CCC)C(=O)O | – | -4.22% (inactive) | – |
| C[C@@H](CN1CC(=O)NC(=O)C1)N1CC(=O)NC(=O)C1 | – | – | inactive |
| CC(=O)[C@@]1(O)CC[C@H]2[C@@H]3C[C@H](C)C4=CC(=O)C=C[C@]4(C)[C@@]3(F)[C@@H](O)C[C@@]21C | – | 3.64% (inactive) | – |
| CC1c2ccccc2CN1NC(=O)c1ccc(Cl)c(S(N)(=O)=O)c1 (stereo not drawn) | – | 4.94% (inactive) | – |
| CCOC(=O)/C=C(C)/C=C/C=C(C)/C=C/c1c(C)cc(OC)c(C)c1C | inactive | – | – |
| O=c1cc(O)c(Cl)c[nH]1 | inactive | – | – |
| NC(=O)NC1NC(=O)NC1=O (stereo not drawn) | inactive | – | – |
| COc1cc(C(=O)NC2CCCNC2)cc(OC)c1OC (stereo not drawn) | inactive | – | – |
| Cc1c(Nc2ncccc2C(=O)O)cccc1C(F)(F)F | inactive | – | – |
| CCc1cccc(CC)c1NC(=O)CN(CC(=O)O)CC(=O)O | inactive | – | – |
| CCCCOCCOC(=O)c1cccnc1 | – | 2.21% (inactive) | – |
| CNCCCC12CCC(c3ccccc31)c1ccccc12 | – | – | inactive |
| CCO/C([O-])=N/c1c[n+](N2CCOCC2)no1 | – | -9.29% (inactive) | – |
| C=CCN1C[C@H](C(=O)N(CCCN(C)C)C(=O)NCC)C[C@@H]2c3cccc4[nH]cc(c34)C[C@H]21 | inactive | – | – |
| Cc1cc2cc3c(C)cc(=O)oc3c(C)c2o1 | – | – | inactive |
